PubChem BioAssay AID1159580 (chemical genetic matrix, 2015)
Several values for one entry are separate records, joined by “and”; a condition that tells them apart may be missing. Equal values may be shown once. Screen size: about 5,500 compounds; about 2,000 (36%) were called active. Roughly 18% stayed inconclusive and do not appear here. Cut-off read from the data, not from the text of the source: active = normalized growth mostly below about 0.91 (no sharp cut-off); inconclusive = no clear call, values can overlap the other calls; inactive = mostly above about 0.92. Some of the results follow.

Assay: chemical genetic growth profiling, strain panel (AID 1159580);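 note: tested at 20 µM; growth read once vehicle control cultures reached saturation at 30 °C; 1 = growth at the plate median or of vehicle wells; lower values mean less growth of the strain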
Details: growth OD

Measured: normalized growth

NCCc1c[nH]c2ccccc12
inactive: S. cerevisiae deletion strains, locus YJR075W, strain HOC1, stronger effect = lower value 1.01 and 0.992 | S. cerevisiae deletion strains, locus YKL009W, strain mrt4, stronger effect = lower value 0.991 | S. cerevisiae deletion strains, locus YKL068W, stronger effect = lower value 0.987 | S. cerevisiae deletion strains, locus YKL085W, strain MDH1 (second series), stronger effect = lower value 0.996 | S. cerevisiae deletion strains, locus YKL085W, strain MDH1, stronger effect = lower value 0.996 | S. cerevisiae deletion strains, locus YKL160W, strain elf1, stronger effect = lower value 0.968 | S. cerevisiae deletion strains, locus YKL190W, strain CNB1, stronger effect = lower value 0.996 | S. cerevisiae deletion strains, locus YKR001C, strain vps1, stronger effect = lower value 0.987 | S. cerevisiae deletion strains, locus YKR026C, strain gcn3, stronger effect = lower value 0.958 | S. cerevisiae deletion strains, locus YKR091W, strain srl3, stronger effect = lower value 0.976 | S. cerevisiae deletion strains, locus YLL001W, strain dnm1, stronger effect = lower value 0.958 | S. cerevisiae deletion strains, locus YLL026W, stronger effect = lower value 0.941 | S. cerevisiae deletion strains, locus YLL041C, strain sdh2, stronger effect = lower value 0.965 | S. cerevisiae deletion strains, locus YLR027C, strain aat2, stronger effect = lower value 0.974 | S. cerevisiae deletion strains, locus YLR039C, strain RIC1, stronger effect = lower value 0.988 | S. cerevisiae deletion strains, locus YLR058C, strain SHM2, stronger effect = lower value 0.975 | S. cerevisiae deletion strains, locus YLR102C, strain apc9, stronger effect = lower value 0.996 | S. cerevisiae deletion strains, locus YLR113W, strain HOG1, stronger effect = lower value 0.999 | S. cerevisiae deletion strains, locus YLR221C, strain rsa3, stronger effect = lower value 0.998 | S. cerevisiae deletion strains, locus YLR258W, strain gsy2, stronger effect = lower value 0.965 | S. cerevisiae deletion strains, locus YLR262C, strain YPT6 (second series), stronger effect = lower value 0.956 | S. cerevisiae deletion strains, locus YLR262C, strain YPT6, stronger effect = lower value 0.934 | S. cerevisiae deletion strains, locus YLR268W, strain sec22, stronger effect = lower value 1.06 | S. cerevisiae deletion strains, locus YLR320W, strain mms22, stronger effect = lower value 0.985 | S. cerevisiae deletion strains, locus YLR330W, strain CHS5, stronger effect = lower value 0.973 | S. cerevisiae deletion strains, locus YLR342W, strain FKS1 (second series), stronger effect = lower value 0.986 | S. cerevisiae deletion strains, locus YLR342W, strain FKS1, stronger effect = lower value 0.972 | S. cerevisiae deletion strains, locus YLR357W, strain rsc2, stronger effect = lower value 0.987 | S. cerevisiae deletion strains, locus YLR370C, strain arc18, stronger effect = lower value 0.94 | S. cerevisiae deletion strains, locus YLR371W, strain rom2, stronger effect = lower value 0.982 | S. cerevisiae deletion strains, locus YLR384C, strain iki3, stronger effect = lower value 0.949 | S. cerevisiae deletion strains, locus YLR418C, strain cdc73, stronger effect = lower value 0.99 | S. cerevisiae deletion strains, locus YML016C, strain PPZ1, stronger effect = lower value 0.99 | S. cerevisiae deletion strains, locus YML032C, strain rad52, stronger effect = lower value 1.01 | S. cerevisiae deletion strains, locus YML120C, strain ndi1, stronger effect = lower value 0.962 | S. cerevisiae deletion strains, locus YML124C, strain tub3, stronger effect = lower value 0.988 | S. cerevisiae deletion strains, locus YMR058W, strain fet3, stronger effect = lower value 0.96 | S. cerevisiae deletion strains, locus YMR078C, strain ctf18, stronger effect = lower value 0.986 | S. cerevisiae deletion strains, locus YMR125W, strain sto1, stronger effect = lower value 0.96 | S. cerevisiae deletion strains, locus YMR129W, stronger effect = lower value 0.973 | S. cerevisiae deletion strains, locus YMR205C, strain PFK2, stronger effect = lower value 0.975 | S. cerevisiae deletion strains, locus YMR223W, strain ubp8, stronger effect = lower value 0.955 | S. cerevisiae deletion strains, locus YMR231W, strain pep5, stronger effect = lower value 0.97 | S. cerevisiae deletion strains, locus YMR263W, strain SAP30, stronger effect = lower value 0.995 | S. cerevisiae deletion strains, locus YMR307W, strain GAS1, stronger effect = lower value 0.987 | S. cerevisiae deletion strains, locus YNL067W, strain RPL9B, stronger effect = lower value 1.03 | S. cerevisiae deletion strains, locus YNL071W, strain lat1, stronger effect = lower value 0.973 | S. cerevisiae deletion strains, locus YNL128W, strain TEP1, stronger effect = lower value 0.976 | S. cerevisiae deletion strains, locus YNL153C, strain GIM3, stronger effect = lower value 1.02 | S. cerevisiae deletion strains, locus YNL175C, strain NOP13, stronger effect = lower value 1 | S. cerevisiae deletion strains, locus YNL183C, strain NPR1, stronger effect = lower value 0.97 | S. cerevisiae deletion strains, locus YNL197C, strain WHI3, stronger effect = lower value 0.989 | S. cerevisiae deletion strains, locus YNL209W, strain ssb2, stronger effect = lower value 0.96 | S. cerevisiae deletion strains, locus YNL224C, strain SQS1, stronger effect = lower value 1 | S. cerevisiae deletion strains, locus YNL233W, strain BNI4, stronger effect = lower value 1.01 | S. cerevisiae deletion strains, locus YNL248C, strain rpa49, stronger effect = lower value 0.986 | S. cerevisiae deletion strains, locus YNL250W, strain rad50, stronger effect = lower value 0.974 | S. cerevisiae deletion strains, locus YNL271C, strain bni1, stronger effect = lower value 0.994 | S. cerevisiae deletion strains, locus YNL298W, strain CLA4, stronger effect = lower value 0.995 | S. cerevisiae deletion strains, locus YNL307C, strain MCK1, stronger effect = lower value 0.984 | S. cerevisiae deletion strains, locus YNL322C, strain KRE1 (second series), stronger effect = lower value 0.943 | S. cerevisiae deletion strains, locus YNL322C, strain KRE1, stronger effect = lower value 0.988 | S. cerevisiae deletion strains, locus YNR049C, strain mso1, stronger effect = lower value 0.959 | S. cerevisiae deletion strains, locus YNR052C, strain pop2, stronger effect = lower value 0.985 | S. cerevisiae deletion strains, locus YOL006C, strain TOP1, stronger effect = lower value 1.05 | S. cerevisiae deletion strains, locus YOL012C, strain htz1 1.16 | S. cerevisiae deletion strains, locus YOL147C, strain pex11, stronger effect = lower value 0.988 | S. cerevisiae deletion strains, locus YOR001W, strain rrp6, stronger effect = lower value 0.971 | S. cerevisiae deletion strains, locus YOR061W, strain CKA2, stronger effect = lower value 0.97 | S. cerevisiae deletion strains, locus YOR069W, strain VPS5, stronger effect = lower value 0.992 | S. cerevisiae deletion strains, locus YOR070C, strain gyp1, stronger effect = lower value 0.982 | S. cerevisiae deletion strains, locus YOR080W, strain dia2, stronger effect = lower value 0.959 | S. cerevisiae deletion strains, locus YOR083W, strain WHI5 (second series), stronger effect = lower value 0.966 | S. cerevisiae deletion strains, locus YOR083W, strain WHI5, stronger effect = lower value 0.982 | S. cerevisiae deletion strains, locus YOR106W, strain vam3, stronger effect = lower value 0.942 | S. cerevisiae deletion strains, locus YOR136W, strain idh2, stronger effect = lower value 0.978 | S. cerevisiae deletion strains, locus YOR144C, strain elg1, stronger effect = lower value 0.999 | S. cerevisiae deletion strains, locus YOR184W, strain ser1, stronger effect = lower value 1 | S. cerevisiae deletion strains, locus YOR231W, strain MKK1, stronger effect = lower value 0.979 | S. cerevisiae deletion strains, locus YOR265W, strain rbl2, stronger effect = lower value 0.954 | S. cerevisiae deletion strains, locus YOR270C, strain vph1, stronger effect = lower value 0.892 | S. cerevisiae deletion strains, locus YOR290C, strain snf2, stronger effect = lower value 0.959 | S. cerevisiae deletion strains, locus YOR316C, strain cot1, stronger effect = lower value 0.995 | S. cerevisiae deletion strains, locus YPL051W, strain arl3, stronger effect = lower value 0.973 | S. cerevisiae deletion strains, locus YPL055C, strain LGE1, stronger effect = lower value 0.99 | S. cerevisiae deletion strains, locus YPL078C, strain atp4, stronger effect = lower value 0.943 | S. cerevisiae deletion strains, locus YPL106C, strain sse1, stronger effect = lower value 0.916 | S. cerevisiae deletion strains, locus YPL240C, strain hsp82, stronger effect = lower value 0.962 | S. cerevisiae deletion strains, locus YPL241C, strain CIN2, stronger effect = lower value 0.99 and 0.999 | S. cerevisiae deletion strains, locus YPL256C, strain CLN2, stronger effect = lower value 0.951 | S. cerevisiae deletion strains, locus YPR119W, strain clb2, stronger effect = lower value 0.992 | S. cerevisiae deletion strains, locus YPR141C, strain kar3, stronger effect = lower value 0.983 | S. cerevisiae deletion strains, locus YPR163C, strain tif3, stronger effect = lower value 0.986 | S. cerevisiae deletion strains, locus YPR167C, strain met16, stronger effect = lower value 0.994 | S. cerevisiae deletion strains, strain wtn01, stronger effect = lower value 1.02 | S. cerevisiae strains, strain wild type, stronger effect = lower value 0.987
